Assay results: PubChem BioAssay (NCATS)
Records with an inconclusive call do not appear. Calls of active or inactive are those of the source. The call rests on the fitted dose curve; in most records, active means well fitted curve in the direction sought with a large enough effect; inconclusive means small, poorly fitted or top-dose-only effect, or another doubt; inactive means no such curve, though single readings can be large; an effect the other way counts as inactive or inconclusive.

Experiments:
[1] = tested on: Zika virus NS2B-NS3 protease (linked construct); assay: Primary screen NINDS Rhodamine qHTS for Zika virus inhibitors (AID 1347160); further: nearly all actives have a fitted effect of over 55% in size; further: potency means the concentration at half of the fitted maximal effect
Method in brief: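 Single-chain NS2B-NS3 protease, 25 nM, pH 8.0; compounds preincubated 15 min. Activity: Rhodamine110 release from 1.5 microM substrate over 15 min, room temperature, data fitted to 4-parameter Hill.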

[2] = HPAF-II Cancer Cell Toxicity qHTS against the NCATS CANVASS Library (AID 1347346); further: nearly all actives have a fitted effect of over 55% in size; further: potency means the concentration at half of the fitted maximal effect
Method in brief: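 First, HPAF-II cells are plated (1000 cells/well) and held 4 h at 37 degrees C. Next, compounds are pin-transferred as an 11-point series. After 72 h, CellTiter-Glo is added and luminescence measured.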

[3] = U-118MG Cancer Cell Toxicity qHTS against the NCATS CANVASS Library (AID 1347351); further: potency means the concentration at half of the fitted maximal effect
Method in brief: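 Following a 4 h pre-incubation of 1000 seeded cells, compounds were pinned in an 11-pnt dilution series and left for 72 h; viability then came from CellTiter-Glo.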

[4] = HPAF-II 24hr Apoptosis Induction qHTS against the NCATS CANVASS Library (AID 1347356)
Method in brief: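 Cells seeded at 500 per well, then compounds pin-transferred in an 11-point concentration series. After 24 hours at 37 degrees C, Caspase-Glo 3/7 was added and luminescence measured following 15 min at room temperature.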

[5] = HEK293 18hr Apoptosis Induction qHTS against the NCATS CANVASS Library (AID 1347357); further: potency means the concentration at half of the fitted maximal effect
Method in brief: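 HEK293 cells (500/well, DMEM + 10% FBS) treated with an 11-point series for 18 h at 37 degrees C. Caspase-3/7 activity read by Caspase-Glo luminescence after 15 min at room temperature.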

[6] = HEK293 24hr Apoptosis Induction qHTS against the NCATS CANVASS Library (AID 1347359); further: potency means the concentration at half of the fitted maximal effect
Method in brief: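 HEK293 cells, 500 per well, exposed to an 11-point compound series for 24 hours at 37 degrees C. Caspase 3/7 activity read by Caspase-Glo luminescence (DEVD substrate) after 15 min at room temperature.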

[7] = HEK293 12hr Apoptosis Induction qHTS against the NCATS CANVASS Library (AID 1347361); further: potency means the concentration at half of the fitted maximal effect
Method in brief: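 HEK293 cells (500/well) were exposed to an 11-point qHTS concentration series for 12 hours at 37 degrees C. Caspase-3/7 activity was then read by DEVD-substrate luciferase luminescence after 15 min at room temperature.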

[8] = biological target: Luciferin 4-monooxygenase (Photinus pyralis) (UniProt P08659); assay: Firefly luciferase counterscreen qHTS: Assay Interference Panel against the NCATS CANVASS Library (AID 1347363); further: series mostly up to about 57 µM
Method in brief: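 Purified P. pyralis luciferase (0.04 ug/mL, 4x reagent) added to Tris-acetate buffer with 0.013 mM D-luciferin, 0.013 mM ATP and 13.3 mM Mg-acetate; compounds preincubated 15 min, then luminescence read after 5 min, RT.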

[9] = KB-3-1 Cancer Cell Toxicity qHTS against the NCATS CANVASS Library (AID 1347366); further: nearly all actives have a fitted effect of over 75% in size; further: potency means the concentration at half of the fitted maximal effect
Method in brief: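 KB-3-1 cells (500/well) in DMEM with 10% FBS were exposed to compounds for 72 h at 37C. Viability was read by CellTiter-Glo luminescence.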

[10] = qHTS for ATAD5 Agonist screened against the NCATS CANVASS Library (AID 1347367);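 further: luciferase reporter driven by ATAD5 which rises upon DNA damage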
Method in brief: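 Luciferase reporter under ATAD5 control, stably integrated in HEK293T cells (2000/well). Compounds (11 points) incubated 16 h at 37C; viability read first by CellTiter-Fluor, then luminescence reporting ATAD5 activation. MMS positive control.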

[11] = MCF7 Cancer Cell Toxicity qHTS against the NCATS CANVASS Library (AID 1347369); further: potency means the concentration at half of the fitted maximal effect
Method in brief: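 MCF7 cells (500/well) were exposed 72 h at 37 °C to compounds in an 11-point series. Viability was read as ATP content by CellTiterGlo luminescence.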

[12] = qHTS for ATAD5 Antagonist screened against the NCATS CANVASS Library (AID 1347370); further: nearly all actives have a fitted effect of over 65% in size; further: potency means the concentration at half of the fitted maximal effect
Method in brief: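 Compounds (11-point) co-dosed with 10 µM 5-FUrd for 16 h at 37 °C onto HEK293T-ATAD5 luciferase reporter cells. Viability measured by CellTiter-Fluor fluorescence, then ATAD5 reporter signal by luminescence.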

[13] = J3T Cancer Cell Toxicity qHTS against the NCATS CANVASS Library (AID 1347371); further: potency means the concentration at half of the fitted maximal effect
Method in brief: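 Luminescence from CellTiterGlo, reporting cellular ATP, serves as the viability measure after 72 hr compound treatment of J3T canine glioma cells seeded at 500 cells/well.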

[14] = biological target: Nuclear receptor subfamily 1 group I member 3 (Homo sapiens) (UniProt Q14994); assay: qHTS for Constitutive Androstane Receptor (CAR) Agonist screened against the NCATS CANVASS Library (AID 1347373);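 further: every well also contained 1.5 µM PK11195 alongside the test compound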
Method in brief: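 Cells were plated and allowed to attach for 4hr, then dosed with compound in an 11-point series alongside 1.5uM PK11195. After 24hr at 37C, viability was measured fluorometrically and CAR-driven CYP2B6 reporter luminescence was recorded.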

[15] = 10-beta competent E. coli microbial cell viability qHTS against the NCATS CANVASS Library (AID 1347376); further: series mostly up to about 46 µM
Method in brief: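 Bacterial suspension diluted to 0.2 OD was dosed with compounds, 11-point series, then held overnight at 37C. BacTiter-Glo reagent was added, and after 20 min at room temperature ATP-dependent luminescence was measured.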

[16] = qHTS for Inflammasome Signaling Inhibitors: IL-1-beta AlphaLISA screen against the NCATS CANVASS Library (AID 1347379);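 further: human THP-1 cells primed with LPS then triggered with ATP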
Method in brief: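 Secreted IL-1B from human THP-1 cells quantified by AlphaLISA 16 hr after compound addition (final up to 57.5 uM). A 1 hr compound pretreatment preceded inflammasome activation with 250 ng/mL LPS plus 1.25 mM ATP (final).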

[17] = Inflammasome Signaling qHTS Counterscreen: IL-1-beta AlphaLISA counterscreen against the NCATS CANVASS Library (AID 1347381);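 further: cell-free check with purified IL-1β in medium and no THP-1 cells; series mostly up to about 57 µM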
Method in brief: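 Purified IL-1-beta (4 pg/well) + compound, 11-pt conc. series; acceptor beads 6 ug/mL + biotin-Ab 0.6 nM final, 1 h RT; SA-donor 24 ug/ml final, 30 min dark RT; read ex 680/em 615.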

[18] = Vero-766 cells viability qHTS against the NCATS CANVASS Library: Counterscreen for Zika virus inhibition assay (AID 1347394); further: nearly all actives have a fitted effect of over 60% in size; further: potency means the concentration at half of the fitted maximal effect
Method in brief: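 Vero 766 cells (1000/well), without Zika virus, were exposed to compounds for 72 h at 37C. Viability was measured by CellTiter Glo luminescence. Media-only wells served as 100% inhibition.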

[19] = Viability qHTS for inhibitors of the SERCaMP assay screened against the NCATS CANVASS Library (AID 1347400); further: nearly all actives have a fitted effect of over 70% in size; further: potency means the concentration at half of the fitted maximal effect
Method in brief: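 Seed SH-SY5Y-GLuc SERCaMP MJH297 cells at 1000 per well, incubate 4 h, add compounds across an 11-point range, incubate 48 h at 37C, then add CellTiter-Glo and read luminescence.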

[20] = COV-362 Cancer Cell Toxicity qHTS against the NCATS CANVASS Library (AID 1347352); further: potency means the concentration at half of the fitted maximal effect
Method in brief: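 First, 1000 cells go into each well and rest for 4 hours. Next, an 11-point dilution range is pinned in. Plates then incubate 72 hours before CellTiter-Glo addition and luminescence reading.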

Measured: Potency

Sequence of Nuclear receptor subfamily 1 group I member 3 (Homo sapiens) (Q14994 whole entry, looked up): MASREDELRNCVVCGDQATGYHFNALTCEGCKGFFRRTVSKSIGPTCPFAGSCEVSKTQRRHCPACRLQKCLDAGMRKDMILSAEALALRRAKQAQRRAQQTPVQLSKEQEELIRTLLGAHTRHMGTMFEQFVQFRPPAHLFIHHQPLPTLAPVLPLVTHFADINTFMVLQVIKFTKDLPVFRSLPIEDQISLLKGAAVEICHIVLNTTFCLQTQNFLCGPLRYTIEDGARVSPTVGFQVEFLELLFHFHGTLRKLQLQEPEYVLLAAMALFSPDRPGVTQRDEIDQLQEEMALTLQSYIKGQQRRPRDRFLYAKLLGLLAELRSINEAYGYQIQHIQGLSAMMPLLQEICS
Sequence of Luciferin 4-monooxygenase (Photinus pyralis) (P08659 whole entry, looked up): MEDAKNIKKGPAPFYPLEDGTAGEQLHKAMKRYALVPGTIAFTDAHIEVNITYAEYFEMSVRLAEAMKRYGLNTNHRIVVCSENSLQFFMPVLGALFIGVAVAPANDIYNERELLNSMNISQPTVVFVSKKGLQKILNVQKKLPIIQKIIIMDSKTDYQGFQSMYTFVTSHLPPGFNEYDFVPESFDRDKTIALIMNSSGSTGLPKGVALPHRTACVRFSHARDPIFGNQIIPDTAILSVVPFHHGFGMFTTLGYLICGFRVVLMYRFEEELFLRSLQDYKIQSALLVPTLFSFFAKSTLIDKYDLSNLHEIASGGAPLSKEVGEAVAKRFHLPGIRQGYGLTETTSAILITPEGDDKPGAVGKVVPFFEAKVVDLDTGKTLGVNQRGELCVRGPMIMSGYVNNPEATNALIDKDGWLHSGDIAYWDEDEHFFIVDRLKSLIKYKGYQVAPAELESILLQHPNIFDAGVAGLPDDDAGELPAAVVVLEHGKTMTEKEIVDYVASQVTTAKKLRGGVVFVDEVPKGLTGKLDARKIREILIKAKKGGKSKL

O=Cc1ccc2n1C[C@@]1(C[C@H](O)[C@H](O)CO1)OC2
not listed: [20]
inactive: all other assays above

O=C(O)[C@@]12COC3(O)C1CCN1CC[C@H]3[C@@H]1c1c2[nH]c2ccccc12
inactive: all assays above

CC(C)(Br)[C@@H](Cl)C[C@H](Br)[C@](C)(Cl)/C=C/Br
active: [1] 34.9 µM | [2] 26.6 µM | [3] 18.8 µM
not listed: [16] | [19] | [20]
inactive: all other assays above

CC[C@@H]1C[C@@]2(CC)OC(=O)[C@@]3(CC)OC(=O)[C@@H]1[C@@H]23
inactive: all assays above

C[C@@H]1C[C@H]2C[C@]3(CCCCN3C)[C@@H]3C[C@H]2[C@H](C1)N(C)C3
not listed: [19]
inactive: all other assays above

O=Cc1ccc2n1C[C@@]1(OC2)O[C@H](CO)[C@@H](O)[C@@H]1O
inactive: all assays above

C/C=C1/CC[C@@H]2c3[nH]c4ccccc4c3CCN2C1
inactive: all assays above

C=C[C@]1(C)CC[C@@H]([C@H](C)C(=O)/C=C/C(C)C)O1
inactive: all assays above

C=CC(=C)CC[C@]1(C)[C@H]2C[C@H](OC(=O)C(C)CC)C=C3[C@H](OC(C)=O)O[C@H](OC(C)=O)[C@@]32[C@H](OC)C[C@@H]1C (stereo partly specified)
active: [1] 32.1 µM | [2] 3.43 µM | [3] 3.43 µM | [20] 4.33 µM | [5] 13.6 µM | [6] 9.59 µM | [7] 17.1 µM | [9] 6.79 µM | [11] 12.1 µM | [12] 10.8 µM | [13] 4.81 µM | [16] 7.03 µM | [18] 6.8 µM | [19] 2.21 µM
inactive: [8] | [10] | [14] | [15] | [17]

CN1CC[C@]2(c3cccc4c3N[C@@H]3N(C)CC[C@]43[C@@]34CCN(C)[C@@H]3Nc3c([C@]56CCN(C)[C@H]5Nc5ccccc56)cccc34)c3ccccc3N[C@H]12
active: [2] 8.41 µM | [3] 6.68 µM | [20] 5.94 µM | [9] 4.69 µM | [11] 2.34 µM | [12] 9.33 µM | [13] 2.64 µM | [16] 24.3 µM | [18] 20.9 µM | [19] 4.8 µM
inactive: [1] | [4] | [5] | [6] | [7] | [8] | [10] | [14]

COc1ccc2cc(NC(=O)C3=NO[C@H]4[C@H](O)C=C[C@@H](Cl)[C@@]4(O)C3)c(=O)oc2c1OC
active: [1] 49.3 µM
not listed: [12]
inactive: all other assays above
